A selection: hits, their analogues and other compounds. The true share with any hit is near 4.5%.
Gli-Sufu block: Gli-Sufu pathway antagonists, primary screen, luciferase luminescence, Sufu-KO-LIGHT cells, uHTS | Sufu-KO-LIGHT fibroblasts, Gli luciferase reporter luminescence | inhibition, % at 5 µM | 0.74% of 340,000 active | AID 588413, 2011;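 active = inhibition above about 55%, limit read from the data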;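 note: 0% = DMSO-treated cells and 100% = wells with medium but no cells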
Jurkat NFkB inh: inhibitors of induced NF-kB luciferase reporter, primary screen, TCR NF-kB activation inhibitor project, cell-based, luminescence, uHTS; 0.53% of 330,000 active; inhibition, % at 4 µM; Jurkat, PMA/ionomycin-induced NF-kB luciferase reporter; in the data active = inhibition above about 50%
Mdm2-MdmX inh: inhibitors of human Mdm2-MdmX association, primary screen, cell-based, luminescence, split luciferase, SaOS-2, uHTS. Protein Mdm4 (Homo sapiens) + E3 ubiquitin-protein ligase Mdm2 (Homo sapiens), …. SaOS-2 split-luciferase Mdm2/MdmX complementation. inhibition, % at 8 µM. 3% of 330,000 active;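 active = inhibition of at least 50% at 8 µM in the primary screen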
Target sequence (O15151 whole entry, looked up): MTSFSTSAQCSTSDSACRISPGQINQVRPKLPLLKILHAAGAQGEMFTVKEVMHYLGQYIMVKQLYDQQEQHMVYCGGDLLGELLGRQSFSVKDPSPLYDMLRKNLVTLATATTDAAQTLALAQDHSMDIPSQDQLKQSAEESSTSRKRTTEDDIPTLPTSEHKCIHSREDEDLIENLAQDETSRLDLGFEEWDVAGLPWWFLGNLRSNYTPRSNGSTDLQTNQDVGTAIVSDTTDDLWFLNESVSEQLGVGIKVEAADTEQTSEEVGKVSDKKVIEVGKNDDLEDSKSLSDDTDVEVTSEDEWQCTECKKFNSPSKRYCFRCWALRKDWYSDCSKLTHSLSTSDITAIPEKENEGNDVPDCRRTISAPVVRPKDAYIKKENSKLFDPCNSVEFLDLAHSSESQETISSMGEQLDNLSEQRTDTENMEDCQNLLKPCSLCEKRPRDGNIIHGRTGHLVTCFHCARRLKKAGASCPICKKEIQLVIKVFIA
Target sequence (Q00987 whole entry, looked up): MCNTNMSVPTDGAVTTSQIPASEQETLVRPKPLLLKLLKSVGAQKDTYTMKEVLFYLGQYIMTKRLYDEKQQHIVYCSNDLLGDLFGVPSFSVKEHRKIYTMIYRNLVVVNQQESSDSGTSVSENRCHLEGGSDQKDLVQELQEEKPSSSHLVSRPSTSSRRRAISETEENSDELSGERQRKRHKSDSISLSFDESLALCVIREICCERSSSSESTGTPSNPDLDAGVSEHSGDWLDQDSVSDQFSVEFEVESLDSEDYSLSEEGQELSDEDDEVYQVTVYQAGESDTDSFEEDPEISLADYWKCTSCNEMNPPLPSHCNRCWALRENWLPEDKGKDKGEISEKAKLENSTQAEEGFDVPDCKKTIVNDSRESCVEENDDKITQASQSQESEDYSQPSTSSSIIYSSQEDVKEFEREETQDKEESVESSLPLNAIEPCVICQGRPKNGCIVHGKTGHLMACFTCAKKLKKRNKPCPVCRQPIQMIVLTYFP
aSyn 5UTR inh: MLPCN primary screen, SNCA 5' untranslated region. alpha-synuclein 5'UTR reporter, inhibitor activity. inhibition, % (tested at 7.5 µM). 0.82% of 300,000 active. AID 1813, 2009; in the data active = inhibition above about 60%; inconclusive = no clear call, values can overlap the other calls;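 note: H4 neuroglioblastoma cells stably carrying SNCA 5'UTR luciferase fusion; 0% = DMSO wells and 100% = positive control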
CSC inhib: cancer stem cell viability inhibitors, primary screen, luminescence. cancer stem cell-like cells viability. inhibition, % at 7.5 µM. 1.1% of 300,000 active; in the data active = inhibition above about 75%; inconclusive = no clear call, values can overlap the other calls; tested in HMLE shEcad cells
697 NFkB inh: inhibitors of PMA/ionomycin-induced NF-kB reporter, 697 cells, primary screen, B-cell NF-kB inhibitor project, cell-based, luminescence, uHTS; 697 B-cell NF-kB luciferase reporter, 16 h; inhibition, % at 4 µM; 0.33% of 330,000 active; in the data active = inhibition above about 35%
Jurkat NFkB conf: PMA/ionomycin-induced NF-kB reporter inhibitors, Jurkat retest, confirmation, T-cell NF-kB inhibitor project, cell-based, luminescence, single concentration. inhibition, % at 4 µM. Jurkat NF-kB luciferase, 16 h. shares compounds with Jurkat NFkB inh. 27% of 2,700 active;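 active = inhibition reaching about 45% at 4 µM in either replicate, limit read from the data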;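 note: plate controls were PMA/ionomycin stimulated DMSO wells for no effect and unstimulated DMSO wells for full effect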
697 NFkB conf: PMA/ionomycin-induced NF-kB reporter inhibitors, 697 retest, confirmation, B-cell NF-kB inhibitor project, cell-based, luminescence, single concentration. shares compounds with 697 NFkB inh. 697 B-cell NF-kB luciferase, 16 h. inhibition, % at 4 µM. 35% of 2,000 active; in the data active = inhibition mostly above about 28%, no sharp cut-off; inactive = mostly below about 22%
Mdm2 MdmX conf: Mdm2-MdmX complex disruptors, retested hits, confirmation, luminescence, single concentration | inhibition, % at 8 µM | Mdm2-MdmX binding, luminescent assay | shares compounds with Mdm2-MdmX inh | 55% of 10,000 active; in the data active = inhibition above about 40%
FLuc counter: full-length luciferase signal inhibition, confirmation, counter-screen for Mdm2/MdmX interaction inhibitor project, cell-based, single concentration, SaOS-2; shares compounds with Mdm2-MdmX inh; SaOS-2 full-length luciferase counterscreen, luminescence; inhibition, % at 8 µM; 77% of 6,200 active;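 active = mean inhibition at 8 µM reaching about 37%, which flags the compound as non-specific, limit read from the data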;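 note: p53-null SaOS-2 cells with luciferase driven by a doxycycline-inducible promoter; compound on cells about two nights before reading with doxycycline added after day one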
* hit, by the source's call; i = inactive; ? = inconclusive; . = no result shown.

SMILES | Gli-Sufu block | Jurkat NFkB inh | Mdm2-MdmX inh | aSyn 5UTR inh | CSC inhib | 697 NFkB inh | Jurkat NFkB conf | Mdm2 MdmX conf | FLuc counter | others
COCCNC(=S)NNC(=O)c1ccc(-n2cnnn2)cc1 | 4 | -12 | -21 | -25 | -9 | -2 | . | . | .
c1ccc(-c2csc(Nc3ccc4c(c3)OCCO4)n2)cc1 | -59 | -223 | -140 | -50 | 19 | i | -82 | . | . | 697 NFkB conf=-218
COc1cccc(-c2ccc(NC(=O)C3CCCN(CCCn4nc(C)cc4C)C3)cc2)c1 (stereo not drawn) | 16 | -13 | 42 | -30 | -7 | -56 | . | . | .
Cc1nc2ccc(C(=O)N3c4ccccc4CC3C)cc2s1 (stereo not drawn) | 3 | 55* | 66* | 42 | -7 | -75 | 14 | 58* | 50*
CN(C)CCCN(C(=O)c1ccc(S(=O)(=O)N(C)C2CCCCC2)cc1)c1nc2ccc(F)cc2s1 | 23 | -7 | 34 | 3 | -10 | -3 | . | . | .
CCOc1ccc2[nH]c3c(N4CCc5ccccc5C4)ncnc3c2c1 | 23 | 52* | 57* | 33 | 87* | -24 | 21 | 59* | 36
O=C(CN1C(=O)c2ccccc2C1=O)Oc1ccc(Cl)cc1 | 10 | 10 | 6 | -1 | -9 | -3 | . | . | .
NC(=O)CC(NC(=O)Cc1ccc(Cl)cc1)c1ccc(NCC2CC2)c([N+](=O)[O-])c1 (stereo not drawn) | -8 | 31 | -20 | -2 | 11 | 11 | . | . | .
O=C(Nc1ccc(Cl)c(Cl)c1)Nc1ccon1 | -18 | 53* | 56* | -69 | 47 | -18 | 32 | 66* | 56*
O=C(CCl)N1CCCC1c1ccc2c(c1)OCCO2 (stereo not drawn) | 0 | 85* | 75* | -152 | -2 | 52* | 78* | 33 | 43* | 697 NFkB conf=67*
COc1ccc(C(=O)NCc2ccc3c(c2)OCO3)cc1S(=O)(=O)N1CCCC1 | . | 2 | 28 | . | . | 3 | . | . | .
O=C1N(c2ccccc2)C[C@@H]2C[C@@H](c3cccs3)N3CCC[C@@]123 | 8 | 1 | -10 | -18 | -15 | 2 | . | . | .
Cc1ccc(-c2cc(-c3ccc(F)cc3)n[nH]2)c(O)c1 | -70 | -165 | -224 | -86 | 1 | -270 | -125 | . | . | 697 NFkB conf=-278
COC(=O)c1cnc(Oc2ccc(NC(=O)NC(=O)c3ccccc3Cl)cc2)cc1C(F)(F)F | -1 | 37 | 31 | -63 | 19 | -68 | . | . | .
O=C(N/N=C/C(Br)=C\c1ccccc1)c1n[nH]c2c1CCC2 | 10 | 39 | 9 | 18 | . | i | . | . | . | 697 NFkB conf=-472
CCOc1ncccc1C(=O)N1CCN(c2cccc(C)c2C)CC1 | 48 | . | . | -15 | . | . | . | . | .
CCCC(=O)NC(c1ccc(OC)cc1)c1ccc2cccnc2c1O (stereo not drawn) | 47 | 62* | 82* | 129* | 119* | -17 | 60* | 78* | 50*
CCOc1cc(CNCCCN2CCOCC2)cc(Br)c1OCC(=O)Nc1cccc(C(F)(F)F)c1 | -1 | 60* | 98* | -20 | 14 | 18 | 8 | 71* | 45*
O=C(COc1coc(CN2CCN(c3ccccc3)CC2)cc1=O)NC1CCCC1 | -1 | 9 | 8 | -1 | -13 | 4 | . | . | .
CCCCC(=O)NC(c1ccc(C(C)C)cc1)c1ccc2cccnc2c1O (stereo not drawn) | 51 | 61* | 78* | 112* | . | -29 | 82* | 88* | 19
Cc1ccc(-n2nc3ccc(NC(=O)C(C)C)cc3n2)cc1 | -61 | -167 | -43 | -137 | 10 | -262 | -141 | . | . | 697 NFkB conf=-395
O=C(Nc1ccc(-c2nc3cccnc3s2)cc1)c1cccnc1Cl | -141 | -166 | -165 | -9 | -3 | -237 | -96 | . | .
OCCN1CCN(CC/C=C2/c3ccccc3Sc3ccc(C(F)(F)F)cc32)CC1 | 2 | -1 | 37 | -44 | 51 | -32 | . | . | .
Cc1ccc(-n2c(C)cc(/C=c3/sc4nc5ccccc5n4c3=O)c2C)cc1 | 7 | 56* | 82* | 67* | -8 | -57 | 19 | 61* | 28
C=CCNC(=S)N/N=C(\C)c1ccccn1 | 84* | 78* | 91* | 86* | 114* | 24 | 51* | 64* | 32
SMILES | Gli-Sufu block | Jurkat NFkB inh | Mdm2-MdmX inh | aSyn 5UTR inh | CSC inhib | 697 NFkB inh | Jurkat NFkB conf | Mdm2 MdmX conf | FLuc counter | others
CCOC(=O)CSc1c(-c2ccc(Cl)cc2)[nH]c2ccccc12 | -4 | 4 | 7 | 15 | -2 | -3 | . | . | .
O=C(O)c1cccc(COc2ccccc2Cl)c1 | -103 | 82* | 69* | 103* | -8 | 67* | 78* | 69* | 50* | 697 NFkB conf=43*
CCOC(=O)c1[nH]c2c(c1C)C(=O)CC(c1ccc(F)cc1)C2 (stereo not drawn) | 39 | 64* | 59* | ? | 60 | -21 | 58* | 54* | 63*
Cc1ccc(-c2noc(-c3ccccc3Br)n2)cc1 | -76 | -179 | -135 | . | 11 | -281 | -123 | . | . | 697 NFkB conf=-253
O=S(=O)(c1ccc(Cl)cc1)c1snnc1-c1ccccc1 | 7 | 53* | 98* | 116* | 108* | -96 | 12 | 80* | 56*
CN(C)S(=O)(=O)c1ccc(C(=O)Nc2ccc3nc(N4CCOCC4)sc3c2)cc1 | -21 | -3 | -40 | . | -10 | -31 | . | . | .
COc1cccc(N2CCN(C(=O)c3ccc(CS(=O)c4ccc(C)cc4)o3)CC2)c1 (stereo not drawn) | 30 | 53* | 58* | 97* | 56 | 20 | 8 | 52* | 61*
O=C(NNC1=C(C(=O)C(F)(F)F)CCC1)c1ccccc1Cl | 8 | 3 | 7 | 11 | 56 | 10 | . | . | .
CCOC(=O)CC1(NC(=O)c2cc(COc3cccc(OC)c3)on2)CCCCC1 | 28 | 8 | -11 | -2 | 6 | -19 | . | . | .
O=C(N/N=C(\c1ccccc1)c1cccnc1)c1cccc(F)c1 | 94* | 52* | 99* | 80* | 109* | -10 | 55* | 80* | 33
CCOC(=O)c1cn[nH]c1NC(=S)Nc1ccc(OC)cc1 | -93 | -128 | 46 | 8 | 6 | -371 | . | . | . | 697 NFkB conf=-199
